In PubChem BioAssay (NCI) one finds growth data, which are given here for 8 molecules.

Each structure is given as a SMILES string. This is part of a sample that, as a whole, favours compounds with a hit. Of some 83,000 tested, about 20% had one in any assay.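 Plates (96-well) were seeded with cells, treated with compound at one concentration, and incubated for 48 hours before percent growth was determined.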 A number with no mark means an inactive call. The source made the active and inactive calls. How the source made its calls: active means growth percent below 10; inactive means the rest.

Test systems include HCT-15 colon; HT29 colon; SNB-75 CNS; SNB-19 CNS; U251 CNS; PC-3 prostate; SK-MEL-5 melanoma; UACC-62 melanoma; LOX IMVI melanoma; SK-MEL-28 melanoma; SK-MEL-2 melanoma; EKVX NSCLC; SN12C renal; UO-31 renal; TK-10 renal; ACHN renal; CAKI-1 renal; A498 renal; CCRF-CEM leukemia; MOLT-4 leukemia.
What all share (experiment): NCI-60 one-dose screen, 48 h (100 = growth as untreated, 0 = no growth, -100 = all killed)
Conditions in all cases: 10 µM unless noted

As for `N#Cc1c(-c2ccc(Cl)cc2)nc(SCC(=O)NC2=NN=C(c3ccccc3)CS2)[nH]c1=O`, the growth in the test on HCT-15 colon was 72.4%; in the test on HT29 colon it was 104%; in the test with SNB-75 CNS, 80.5%; with SNB-19 CNS it was 85.8%; in the test with U251 CNS, 77.3%; with PC-3 prostate, 78.6%. Besides, the growth is 84.2% in the test with SK-MEL-5 melanoma; 75.1% with UACC-62 melanoma; 69.5% in the test with LOX IMVI melanoma; 76.3% in the test on SK-MEL-28 melanoma; 82.9% in the test with SK-MEL-2 melanoma; 86.2% with EKVX NSCLC. Further, the growth with SN12C renal was 97.4%; in the test on UO-31 renal it was 71.2%; with TK-10 renal, 119%; in the test with ACHN renal, 88.9%; in the test with CAKI-1 renal, 77%; in the test on A498 renal, 97.6%. Further, the growth in the test with CCRF-CEM leukemia was 63.8%; in the test on MOLT-4 leukemia, 90.4%.
Regarding `c1cc2[nH]ncc2cc1-c1nc2ccc3[nH]ncc3c2c2c1CCCC2`, the growth in the test on HCT-15 colon was 7.1% (active); in the test on HT29 colon it was 4.84% (active); in the test with SNB-75 CNS, -3.31% (active); with SNB-19 CNS, 24.3%; in the test on U251 CNS, 15.7%; with PC-3 prostate, 23.1%. In addition, the growth was -56.1% (active) in the test on SK-MEL-5 melanoma; 1.74% (active) in the test on UACC-62 melanoma; 16.2% with LOX IMVI melanoma; -0.43% (active) in the test with SK-MEL-28 melanoma; -48.7% (active) in the test on SK-MEL-2 melanoma; 17.8% in the test on EKVX NSCLC. Further, the growth was 20.6% in the test on SN12C renal; -0.203% (active) in the test on UO-31 renal; 8.08% (active) in the test on TK-10 renal; 9.47% (active) in the test on ACHN renal; 9.5% (active) in the test on CAKI-1 renal; -1.43% (active) in the test with A498 renal. Moreover, the growth in the test with CCRF-CEM leukemia was 9.05% (active); with MOLT-4 leukemia, -6.76% (active).
Regarding `CN1CCN(C(=O)c2ccc(NC(=O)Nc3ccc(-c4nc(N5CCOCC5)c5cccn5n4)cc3)cc2)CC1`, the growth is 13.2% in the test on HCT-15 colon; 5.74% (active) with HT29 colon; -37.7% (active) in the test with SNB-75 CNS; 3.27% (active) in the test with SNB-19 CNS; 3.91% (active) in the test with U251 CNS; 5.5% (active) with PC-3 prostate. The growth in the test with SK-MEL-5 melanoma is -61.6% (active); in the test on UACC-62 melanoma, -41.3% (active); with LOX IMVI melanoma, -3.2% (active); in the test on SK-MEL-28 melanoma, -18.4% (active); in the test on SK-MEL-2 melanoma, -8.25% (active); with EKVX NSCLC it was -22.8% (active). In addition, the growth in the test on SN12C renal is 5.33% (active); in the test with UO-31 renal, -14.6% (active); with TK-10 renal, -23.5% (active); in the test on ACHN renal, -6.03% (active); in the test on CAKI-1 renal, 15.3%; in the test on A498 renal, -51.5% (active). In addition, the growth in the test on CCRF-CEM leukemia is 16.9%; in the test on MOLT-4 leukemia it was 0.147% (active).
`CC(=O)c1cc(O)c2ccccc2c1O`: the growth with HCT-15 colon was 98.9%; in the test on HT29 colon it was 111%; in the test with SNB-75 CNS, 70.7%; in the test on SNB-19 CNS, 100%; with U251 CNS, 98.2%; in the test with PC-3 prostate, 85.7%. The growth in the test on SK-MEL-5 melanoma is 86.4%; in the test on UACC-62 melanoma it was 101%; in the test on LOX IMVI melanoma, 78.5%; in the test on SK-MEL-28 melanoma, 137%; with SK-MEL-2 melanoma it was 103%; with EKVX NSCLC, 78.9%. Besides, the growth is 105% in the test with SN12C renal; 67% in the test on UO-31 renal; 148% with TK-10 renal; 85.1% in the test on ACHN renal; 85.7% in the test on CAKI-1 renal; 133% in the test on A498 renal. Besides, the growth with CCRF-CEM leukemia was -10.5% (active); with MOLT-4 leukemia it was 107%.
Consider `COC(=O)c1ccc2c(c1)C(=O)c1c-2n(CCCN)c(=O)c2cc([N+](=O)[O-])ccc12`, for which the growth with HCT-15 colon was -96.1% (active); in the test on HT29 colon, -100% (active); in the test on SNB-75 CNS, -99.2% (active); in the test with SNB-19 CNS, -59.3% (active); in the test with U251 CNS, -100% (active); with PC-3 prostate, -70.1% (active). Moreover, the growth is -100% (active) in the test on SK-MEL-5 melanoma; -100% (active) in the test on UACC-62 melanoma; -100% (active) with LOX IMVI melanoma; -100% (active) with SK-MEL-28 melanoma; -49.8% (active) in the test on SK-MEL-2 melanoma; -87.7% (active) with EKVX NSCLC. Also, the growth with SN12C renal is -100% (active); with UO-31 renal, -100% (active); in the test with TK-10 renal it was -83% (active); in the test on ACHN renal, -100% (active); with CAKI-1 renal, -94.2% (active); with A498 renal, -100% (active). The growth was -83.9% (active) in the test on CCRF-CEM leukemia and -58.6% (active) in the test on MOLT-4 leukemia.
Regarding `C=C(CNCCc1ccc(O)cc1)[C@@H]1CC[C@]2(CO)CC[C@]3(C)[C@H](CC[C@@H]4[C@@]5(C)CCC(NCCO)C(C)(C)[C@@H]5CC[C@]43C)[C@@H]12` (stereo not given in full), the growth with HCT-15 colon is -80.9% (active); with HT29 colon it was -44.1% (active); in the test with SNB-75 CNS it was -97.8% (active); with SNB-19 CNS it was -73.2% (active); in the test on U251 CNS it was -83.7% (active); in the test on PC-3 prostate, -20.1% (active). For the same molecule, the growth is -94.2% (active) in the test with SK-MEL-5 melanoma; -80.8% (active) with UACC-62 melanoma; -84.1% (active) in the test with LOX IMVI melanoma; -92.4% (active) in the test with SK-MEL-28 melanoma; -81% (active) in the test with SK-MEL-2 melanoma; -52.1% (active) in the test with EKVX NSCLC. Moreover, the growth was -70.3% (active) in the test on SN12C renal; -96.1% (active) in the test with UO-31 renal; -80.6% (active) with TK-10 renal; -60.8% (active) with ACHN renal; -77.2% (active) with CAKI-1 renal; 69.3% with A498 renal. Moreover, the figures for the growth with CCRF-CEM leukemia and in the test with MOLT-4 leukemia were -19.7% (active) and -19.2% (active), respectively.
For the molecule `C=C1C(=O)O[C@H]2[C@H]1CC/C(COC(=O)CCSCCC(=O)OC/C1=C/CC[C@@]3(C)O[C@H]3[C@H]3OC(=O)C(=C)[C@@H]3CC1)=C\CC[C@@]1(C)O[C@@H]21`, the growth was -6.34% (active) in the test with HCT-15 colon; -9.93% (active) in the test with HT29 colon; 48.6% with SNB-75 CNS; 55% in the test with SNB-19 CNS; 6.76% (active) with U251 CNS; -14.5% (active) in the test with PC-3 prostate. Further, the growth in the test with SK-MEL-5 melanoma is 54.3%; in the test on UACC-62 melanoma, -67% (active); in the test on LOX IMVI melanoma, -79.3% (active); with SK-MEL-28 melanoma it was -35.6% (active); in the test with SK-MEL-2 melanoma, 23.8%; with EKVX NSCLC it was 12%. The growth in the test with SN12C renal was 0.113% (active); with UO-31 renal, -49.4% (active); with TK-10 renal, -3.89% (active); with ACHN renal, -12% (active); in the test with CAKI-1 renal it was 4.51% (active); in the test on A498 renal, 69.8%. The growth is -24.8% (active) in the test with CCRF-CEM leukemia and -25.7% (active) in the test with MOLT-4 leukemia.
Regarding `Cc1oc(-c2ccc(Cl)cc2)nc1/C=C/C(=O)c1ccccc1`, the growth in the test with HCT-15 colon is 97.5%; with HT29 colon it was 107%; with SNB-75 CNS, 93.2%; in the test with SNB-19 CNS, 97.6%; with U251 CNS it was 97.5%; in the test with PC-3 prostate, 93.6%. The growth in the test on SK-MEL-5 melanoma was 99%; in the test with UACC-62 melanoma it was 87.5%; with LOX IMVI melanoma, 99.6%; in the test on SK-MEL-28 melanoma, 105%; in the test with SK-MEL-2 melanoma, 100%; with EKVX NSCLC, 95%. The growth with SN12C renal is 95.6%; in the test with UO-31 renal it was 83.9%; in the test with TK-10 renal, 122%; with ACHN renal, 101%; in the test with CAKI-1 renal, 91.9%; with A498 renal, 101%. The growth was 97% with CCRF-CEM leukemia and 92.3% with MOLT-4 leukemia.
